Experimental data as given in PubChem BioAssay (Tox21).
Results filed as inconclusive are left out. Activity calls are given as the source filed them. Unless noted, calls come from the whole dose curve; as a rule, active = well fitted curve in the direction sought with a large enough effect in the repeat runs; inconclusive = weak or mixed curves; inactive = no such curve, though single readings can be large; an effect the other way counts as inactive or inconclusive.

How the values were obtained:
[1] = qHTS assay to identify small molecule antagonists of the vitamin D receptor (VDR) signaling pathway - cell viability counter screen (AID 743225); note: nearly all actives have a fitted effect of over 50% in size
Outline: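 HEK293T VDR-bla; cpd + 1a,25-(OH)2D3 3 nM final, 16 h 37C/5% CO2; B/G FRET substrate 2 h RT; then CellTiter-Glo 30 min RT, luminescence.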

[2] = qHTS assay to identify small molecule agonists of the NFkB signaling pathway (AID 1159509; active = well fitted curve in the direction sought with a large enough effect in the signal ratio in the repeat runs, not every such curve was filed as active; the % refers to the signal ratio; note: series mostly up to about 61 µM)
Outline: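 After overnight attachment, reporter cells received test compounds, DMSO or positive controls and were incubated 5 hr at 37 C. FRET substrate was then added for 1.5 hr at room temperature before dual-emission fluorescence reading.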

[3] = qHTS assay to identify small molecule agonists of the endoplasmic reticulum stress response signaling pathway (AID 1159516; active = well fitted activation curve with a large enough effect in the signal ratio in the repeat runs, not every such curve was filed as active; the % refers to the signal ratio)
Outline: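 ER stress element reporter (bla) in HeLa. 1,500 cells/well, overnight attachment; 5 hr compound; 2 hr RT substrate; dual-emission fluorescence.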

[4] = qHTS assay to identify small molecule antagonists of the retinoid-related orphan receptor gamma (ROR-gamma) signaling pathway - cell viability counter screen (AID 1159520); note: nearly all actives have a fitted effect of over 50% in size
Outline: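 Tet-on ROR gamma CHO cells (1,000/well) were plated 4 hr, given compounds in DMSO for 2 hr at 37 C, then induced with 1 uM final doxycycline for 16 hr. Viability was read as ATP by CellTiter-Glo luminescence after 30 min.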

[5] = target: Nuclear receptor ROR-gamma (Homo sapiens) (UniProt P51449); experiment: qHTS assay to identify small molecule antagonists of the retinoid-related orphan receptor gamma (ROR-gamma) signaling pathway (AID 1159521;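 note: CHO cells with doxycycline inducible ROR-gamma driving an RORE luciferase reporter; top concentration of the series differs between compounds; nearly all actives have a fitted effect of over 50% in size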)
Outline: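 Cells were plated, rested 4 h at 37 C, exposed to compounds for 2 h, then given 1 uM final doxycycline hyclate to induce RORγ expression. After 16 h, ONE-Glo luminescence from the ROR response element reporter was measured.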

[6] = qHTS assay to identify small molecule agonists of the AP-1 signaling pathway - cell viability counter screen (AID 1159525; calls by dose curve; note: nearly all actives have a fitted effect of over 55% in size)
Outline: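 ME-180 AP-1-bla, 2500 cells/well, Opti-MEM + 0.5% dialyzed FBS; overnight 37 °C; cpd 15-pt titration, 5 h 37 °C; CellTiter-Glo 30 min RT; luminescence read; normalised to TOAB and DMSO controls.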

[7] = qHTS assay to identify small molecule agonists of the AP-1 signaling pathway (AID 1159526; calls by dose curve)
[8] = target: Retinoic acid receptor RXR-alpha (Homo sapiens) (UniProt P19793); experiment: qHTS assay to identify small molecule agonists of the RXR signaling pathway (AID 1159527; calls by dose curve; note: nearly all actives have a fitted effect of over 35% in size; note: potency is the fitted concentration of half-maximal effect)
Outline: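 Cells plated at 2,000/well, rested 5 hr at 37 C, pin-dosed with DMSO compound solutions, incubated 16 hr, then loaded with B/G FRET substrate for 2 hr at RT before dual-emission fluorescence reading.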

[9] = qHTS assay to identify small molecule agonists of the RXR signaling pathway - cell viability counter screen (AID 1159529);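 note: HEK 293T cells carrying an RXR-alpha UAS beta-lactamase reporter; series mostly up to about 77 µM; nearly all actives have a fitted effect of over 50% in size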
Outline: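 Steps: seed RXR-alpha-UAS-bla HEK 293T cells in assay medium containing 2% charcoal-stripped FBS; incubate 5 hr; add compounds in DMSO; incubate 16 hr at 37 C; after the bla read, add CellTiter-Glo and read luminescence at 30 min.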

[10] = qHTS assay to identify small molecule antagonists of the retinoid acid receptor (RAR) signaling pathway - cell viability counter screen (AID 1159551); note: nearly all actives have a fitted effect of over 35% in size
Outline: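 Following overnight attachment, C3RL4 reporter cells received DMSO-dissolved compounds and then retinol (1 uM final). Six hours later at 37 C, ATP content was measured by CellTiter-Glo luminescence.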

[11] = qHTS assay to identify small molecule antagonists of the retinoic acid receptor (RAR) signaling pathway (AID 1159552; note: nearly all actives have a fitted effect of over 50% in size)
Outline: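 Retinol at 1 uM final stimulated RARE-luciferase expression in C3RL4 cells exposed to test compounds for 6 hr at 37 C. Reduced luminescence, read 30 min after detection reagent, indicated pathway antagonism.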

[12] = qHTS assay to identify small molecule agonists of the retinoic acid receptor (RAR) signaling pathway (AID 1159553); note: potency is the fitted concentration of half-maximal effect
Outline: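 Cell line C3RL4, RARE luciferase reporter. Treatment: compounds in DMSO, 6 hr, 37 C, 5% CO2, after overnight plating. Detection: luminescence, 30 min RT after reagent.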

[13] = qHTS assay to identify small molecule agonists of the NFkB signaling pathway - cell viability counter screen (AID 1159515; calls by dose curve; note: series mostly up to about 61 µM; nearly all actives have a fitted effect of over 55% in size)
Outline: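 Viability in NFkB-bla ME-180 cells was measured by CellTiter-Glo luminescence, 30 min room temperature, in wells already treated 5 hr with compounds and read for reporter FRET.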

[14] = qHTS assay to identify small molecule agonists of the endoplasmic reticulum stress response signaling pathway - cell viability counter screen (AID 1159517; calls by dose curve)
Outline: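 Luminescence readout: CellTiter-Glo, 30 min RT, same wells as the ESRE-bla reporter read. HeLa ESRE-bla, 1,500 cells/well, o/n 37 C; cpd 5 hr 37 C/5% CO2.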

[15] = qHTS assay to identify small molecule antagonists of the estrogen related receptor (ERR) signaling pathway - cell viability counter screen (AID 1224818);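 note: series mostly up to about 46 µM; viability measured after 17.5 h of compound exposure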
Outline: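 Here, ERR cells are plated at 2,000 cells per well, allowed 6 h to attach, and treated with compounds in DMSO for 17.5 h at 37 C. CellTiter-Fluor is then added and fluorescence read after 30 min.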

[16] = qHTS assay to identify small molecule antagonists of the estrogen related receptor (ERR) signaling pathway (AID 1224819)
Outline: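 LOPAC library screened for antagonism as reduced One-Glo luminescence in ERR reporter cells (2,000/well). Compounds were added after 6 h pre-incubation and left 18 h at 37C; reading followed a 30 min room-temperature reagent step.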

[17] = qHTS assay to identify small molecule agonists of the estrogen related receptor (ERR) signaling pathway (AID 1224820)
Outline: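 Quantitative HTS of the LOPAC library used NTP ERR reporter cells treated 18 h at 37 C. Signal is luminescence after One-Glo addition and a 30 min room-temperature incubation.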

[18] = qHTS assay to identify small molecule antagonists of the estrogen related receptor signaling pathway with the pleiotropic PPARgamma coactivator (PGC) cell viability counter screen (AID 1224822;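 note: series mostly up to about 46 µM; viability read after 17.5 h compound exposure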)
Outline: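 qHTS format, DMSO compound stocks pin-transferred onto PGC/ERR cells 6 h after plating; 17.5 h exposure at 37 C, then CellTiter-Fluor fluorescence.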

[19] = qHTS assay to identify small molecule agonists of the estrogen related receptor signaling pathway with the pleiotropic PPARgamma coactivator (PGC) (AID 1224823)
Outline: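 Cell-based luciferase assay in the NTP-supplied PGC/ERR line, 2,000 cells/well; 18 h compound exposure at 37 C, luminescence after One-Glo.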

[20] = test system: estrogen-related receptor alpha (ERRalpha) with PGC-1alpha coactivator, human; experiment: qHTS assay to identify small molecule antagonists of the estrogen related receptor signaling pathway with the pleiotropic PPARgamma coactivator (PGC) (AID 1224821; calls by dose curve)
Outline: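 Quantitative HTS for antagonism: PGC/ERR cells received compounds after 6 h attachment and were incubated 18 h at 37 C, with luminescence (One-Glo) as the endpoint.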

Measured: Potency

Sequence of Retinoic acid receptor RXR-alpha (Homo sapiens) (P19793 whole entry, looked up): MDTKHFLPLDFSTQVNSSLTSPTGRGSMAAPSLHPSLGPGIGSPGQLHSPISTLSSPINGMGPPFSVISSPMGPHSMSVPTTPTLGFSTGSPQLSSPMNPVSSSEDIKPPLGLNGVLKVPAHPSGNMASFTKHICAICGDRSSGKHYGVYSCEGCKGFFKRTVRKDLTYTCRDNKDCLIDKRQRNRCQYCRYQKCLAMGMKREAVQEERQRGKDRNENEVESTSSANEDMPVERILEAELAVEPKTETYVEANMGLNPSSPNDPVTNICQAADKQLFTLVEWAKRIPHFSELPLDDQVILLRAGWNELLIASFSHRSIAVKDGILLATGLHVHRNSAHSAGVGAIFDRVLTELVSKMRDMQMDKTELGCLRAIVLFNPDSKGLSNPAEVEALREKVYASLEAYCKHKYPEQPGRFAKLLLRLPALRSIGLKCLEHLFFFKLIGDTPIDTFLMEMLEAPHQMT

C=C(Cl)CSC(=S)N(CC)CC
not listed: [13] | [14] | [15] | [16] | [17] | [18] | [19] | [20]
inactive: all other assays above

Clc1ccc(C(Cl)(Cl)Cl)cn1
inactive: [1] | [2] | [4] | [5] | [6] | [7] | [9] | [10] | [11] | [12]

CC(O)CCl (stereo unspecified)
not listed: [2] | [15] | [16] | [17] | [18] | [19] | [20]
inactive: all other assays above

CN(CCO)CCO
inactive: [1] | [2] | [4] | [5] | [6] | [7] | [8] | [9] | [10] | [11] | [12]

C=CCC1(C(C)CC)C(=O)NC(=O)NC1=O (stereo unspecified)
not listed: [13] | [15] | [16] | [17] | [18] | [19] | [20]
inactive: all other assays above

[O-][Br+2]([O-])O
not listed: [6] | [13] | [15] | [16] | [17] | [18] | [19] | [20]
inactive: all other assays above

Cc1ccc(S(=O)(=O)N[C@@H](CCCCN)C(=O)CCl)cc1
not listed: [6] | [11] | [13] | [20]
inactive: all other assays above

CCCCCCC1CCOC1=O (stereo unspecified)
not listed: [2] | [15] | [16] | [17] | [18] | [19] | [20]
inactive: all other assays above

BrCCc1ccccc1
not listed: [13] | [15] | [16] | [17] | [18] | [19] | [20]
inactive: all other assays above

CCNc1nc(Cl)nc(NC(C)(C)C)n1
inactive: [1] | [2] | [3] | [14] | [4] | [5] | [7] | [8] | [9] | [11] | [12]

CC[C@@H](CO)NC(=O)[C@@H]1C=C2c3cccc4[nH]cc(c34)C[C@H]2N(C)C1
not listed: [6] | [13]
inactive: all other assays above

CCOC(=O)Nc1cccc(OC(=O)Nc2ccccc2)c1
active: [12] 27.3 µM
not listed: [2] | [15] | [16] | [17] | [18] | [19] | [20]
inactive: all other assays above

O=C1CCCCC1Cl (stereo unspecified)
inactive: [1] | [2] | [4] | [5] | [6] | [7] | [8] | [9] | [10] | [11] | [12]

COc1cc(CC(C)N)cc(OC)c1OC (stereo unspecified)
not listed: [2] | [15] | [16] | [17] | [18] | [19] | [20]
inactive: all other assays above

COC(=O)c1ccccc1CS(=O)(=O)NC(=O)Nc1nc(OC)cc(OC)n1
inactive: [2] | [3] | [4] | [5] | [7] | [8] | [10] | [11] | [12]

CC(C)(C)NC[C@H](O)c1ccc(O)cc1Cl
inactive: [1] | [2] | [3] | [4] | [5] | [7] | [8] | [9] | [10] | [11] | [12]

CS(=O)(=O)Cl
not listed: [13] | [15] | [16] | [17] | [18] | [19] | [20]
inactive: all other assays above

N=C(N)[Se]
not listed: [13] | [15] | [16] | [17] | [18] | [19] | [20]
inactive: all other assays above

Cc1cc(OC(=O)N(C)C)nn1C(=O)N(C)C
not listed: [3] | [13] | [15] | [16] | [17] | [18] | [19] | [20]
inactive: all other assays above

C[N+]1(C)CCCCC1
inactive: [2] | [3] | [14] | [4] | [5] | [6] | [7] | [9] | [10] | [12]
active: [8] 6.09 µM

NC(=O)CS(=O)C(c1ccccc1)c1ccccc1 (stereo unspecified)
not listed: [13] | [15] | [16] | [17] | [18] | [19] | [20]
inactive: all other assays above
